{"source": "PubChem BioAssay (NCATS)", "note": "Records with an inconclusive call do not appear. Calls of active or inactive are those of the source. The call rests on the fitted dose curve; in most records, active means well fitted cell-killing curve with a large enough effect; inconclusive means small, poorly fitted or top-dose-only effect; inactive means flat fitted curve, though single readings scatter. On the % scale 0 is the no-effect control and ±100 the full control effect; potency means the concentration at half of the fitted maximal effect."}
{"assay": "NCATS anti-infectives library activity on HEK293 viability as a counter-qHTS vs the C. elegans viability qHTS (AID 1745854)", "details": "HEK293 viability counter-screen; series mostly up to 41.8 µM; activity change, negative = cytotoxicity: at the top concentration", "text": "Assay Development and Screening Technology Laboratory (ADST)\nNational Center for Advancing Translational Sciences (NCATS), Rockville, MD\nNational Institute of Health (NIH), Bethesda, Maryland\nCaenorhabditis elegans has helped elucidate the evolutionarily conserved genetics underlying pathways and cellular processes implicated in human disease and may be ideally positioned to reveal novel pharmacological properties of exiting drugs. The organism's short life cycle and microscopic size is applicable to the technical requirements of high-throughput screening. Here a quantitative high-throughput screening (qHTS)-based forward chemical biology platform has been developed using C. elegans. 384-well microtiter plate laser scanning cytometry was used in the rapid detection and quantification of the fluorescent protein-encoded phenotype to score worm viability. In a proof-of-concept study, the pharmacological qHTS profile obtained from a library of 643 anti-infective compounds.\n1. Inglese, J., Auld, D. S., Jadhav, A., Johnson, R. L., Simeonov, A., Yasgar, A., Zheng, W., and Austin, C. P. (2006) Quantitative high-throughput screening: A titration-based approach that efficiently identifies biological activities in large chemical libraries, P Natl Acad Sci USA 103, 11473-11478.\n2. Auld, D. S., Johnson, R. L., Zhang, Y. Q., Veith, H., Jadhav, A., Yasgar, A., Simeonov, A., Zheng, W., Martinez, E. D., Westwick, J. K., Austin, C. P., and Inglese, J. (2006) Fluorescent protein-based cellular assays analyzed by laser-scanning microplate cytometry in 1536-well plate format, Method Enzymol 414, 566-589.\n3. Zuck, P., Lao, Z., Skwish, S., Glickman, J. F., Yang, K., Burbaum, J., and Inglese, J. (1999) Ligand-receptor binding measured by laser-scanning imaging, Proc Natl Acad Sci U S A 96, 11122-11127.\nPROTOCOL TABLE (as described by Inglese J, Shamu CE and Guy RK. 2007)\nSEQUENCE No. (e.g., 1, 2, 3, etc.); […] (e.g., C. elegans, Compounds, Incubation, Read, etc.); VALUE and DESCRIPTION.\n1. Compounds. Library compounds and digitonin control added at 25 nL per well to 7 assay ready 1536-well Greiner white/solid bottom high base, TC plates and two DMSO control plates, transferred by Echo acoustic dispenser.\n2. Cells. Seed 1500 HEK293 per well in 6 uL into assay ready Greiner 1536-well plates.\n3. Incubation. Incubate plated cells with compounds at 37C in 5% CO2, 95% RH for 24 hr.\n4. Reagent. Add 4 uL of CellTiter-Glo reagent from Promega per well of Greiner 1536-well plates with BioRAPTR FRD.\n5. Incubation. Incubate treated cells at room temperature for 10 min., protect from light.\n6. Detector. CellTiter-Glo luminescence measured using CCD-based camera (Viewlux) with settings as follows: Exposure, 1 sec; Gain, High; Speed, Slow; Binning, 2X.\nNOTES (numbers refer to Sequence numbers above; values are from representative experiments)\n1. NIH Anti-Infectives library pre-dispensed into 7 assay ready 1536-well Greiner white/solid bottom high base, TC plates with Echo 555 acoustic dispenser. Most compounds dispensed at 10 mM high concentration and plated in 7-pt 1:5 inter-plate titration at 25 nl / well for a final assay concentration range of 41.7 uM - 2.7 nM. Two 1536-well Greiner assay plates of DMSO plated as screening controls to be read at the beginning and the end of the screen. Controls included DMSO vehicle control added at 25 nl/well to each well of column 1 and […] (83.3 uM final assay concentration), and Digitonin titrated 1:2 at 25 nl/ well to column 4 in duplicate for a final assay concentration range of 83.3 uM - 2.5 nM.\n2. HEK293 cells grown for 48 hr in one T175 culture flask in DMEM high glucose media supplemented with 10% FBS and 1% Pen/Strep antibiotic. Cells trypsinized and diluted in 10 ml supplemented media, strained through 40 µm cell strainer, and diluted to a total volume of 40 ml with supplemented media. […]"}
{"molecule": "CC1(C)CC[C@]2(C(=O)O)CC[C@]3(C)C(=CC[C@@H]4[C@@]5(C)CC[C@H](O)C(C)(C)[C@@H]5CC[C@]43C)[C@@H]2C1", "activity change, negative = cytotoxicity": "-0.632% (inactive)"}
{"molecule": "CCC(C)n1ncn(-c2ccc(N3CCN(c4ccc(OCC5COC(Cn6cncn6)(c6ccc(Cl)cc6Cl)O5)cc4)CC3)cc2)c1=O", "note": "(stereo not given)", "activity change, negative = cytotoxicity": "2.31% (inactive)"}
{"molecule": "O=C1CC(=O)c2c(Cl)c(Cl)c(Cl)c(Cl)c21", "activity change, negative = cytotoxicity": "-3.85% (inactive)"}
{"molecule": "C=CC(=O)N1C/C(=C\\c2ccc([N+](=O)[O-])cc2)C(=O)/C(=C/c2ccc([N+](=O)[O-])cc2)C1", "Potency": "1.41 µM (active)"}
{"molecule": "O=C(Nc1ccccc1)c1ccccc1O", "activity change, negative = cytotoxicity": "-2.39% (inactive)"}
{"molecule": "CC(=O)Cc1cc(=O)c2c(C)cc(O)c(C3OC(CO)C(O)C(O)C3O)c2o1", "note": "(stereo not given)", "activity change, negative = cytotoxicity": "2.7% (inactive)"}
{"molecule": "CC(C)(C)NC(=O)N[C@H](C(=O)N1C[C@H]2[C@@H]([C@H]1C(=O)NC(CC1CCC1)C(=O)C(N)=O)C2(C)C)C(C)(C)C", "note": "(stereo not given in full)", "activity change, negative = cytotoxicity": "6.58% (inactive)"}
{"molecule": "CN(C)c1nc2c(Br)c(Br)c(Br)c(Br)c2n1CC(=O)O", "activity change, negative = cytotoxicity": "7.08% (inactive)"}
{"molecule": "O=C(Cc1ccccc1)Nc1nnc(NC2CCN(c3nnc(NC(=O)Cc4ccccc4)s3)CC2)s1", "activity change, negative = cytotoxicity": "-5.28% (inactive)"}
{"molecule": "O=C(O)CCc1ccc(O)cc1", "activity change, negative = cytotoxicity": "1.73% (inactive)"}
{"molecule": "CC(C)CN(C[C@@H](O)[C@H](Cc1ccccc1)NC(=O)[C@@H](NC(=O)CNCc1cccc(F)c1)C(C)(C)C)S(=O)(=O)c1cccc(N)c1", "activity change, negative = cytotoxicity": "-15.6% (inactive)"}
{"molecule": "CCCCc1ccc(O)cc1O", "activity change, negative = cytotoxicity": "-9.59% (inactive)"}
{"molecule": "O=c1c(O[C@@H]2O[C@H](CO)[C@H](O)[C@H](O)[C@H]2O)c(-c2ccc(O)c(O)c2)oc2cc(O)cc(O)c12", "activity change, negative = cytotoxicity": "-1.13% (inactive)"}
{"molecule": "O=C(NO)c1cccc(C(=O)NCCc2ccccc2)c1", "activity change, negative = cytotoxicity": "14.9% (inactive)"}
{"molecule": "CC(C)=CCC/C(C)=C/CC/C(C)=C/C=C/C(C)=C/C(=O)O", "activity change, negative = cytotoxicity": "-12.5% (inactive)"}
{"molecule": "CC(C)C[C@H](NC(=O)[C@H]1O[C@@H]1C(=O)O)C(=O)NCCCCN=C(N)N", "activity change, negative = cytotoxicity": "0.987% (inactive)"}
{"molecule": "O=C(O)/C(S)=C/c1c[nH]c2ccc(F)cc12", "activity change, negative = cytotoxicity": "8.22% (inactive)"}
{"molecule": "Cc1ccc(C2Nc3ccccc3C(=O)N2c2ccccc2)s1", "note": "(stereo not given)", "activity change, negative = cytotoxicity": "2.76% (inactive)"}
{"molecule": "Nc1ccccc1NC(=O)c1cnccn1", "activity change, negative = cytotoxicity": "-13.4% (inactive)"}
{"molecule": "COC(=O)N[C@H](C(=O)N1CCC[C@H]1c1ncc(-c2ccc3c(c2)O[C@@H](c2ccccc2)n2c-3cc3cc(-c4cnc([C@@H]5CCCN5C(=O)[C@@H](NC(=O)OC)C(C)C)[nH]4)ccc32)[nH]1)C(C)C", "activity change, negative = cytotoxicity": "-18.6% (inactive)"}
{"molecule": "O=C(/C=C/c1ccc(O)c(O)c1)O[C@@H](C(=O)O)[C@@H](OC(=O)/C=C/c1ccc(O)c(O)c1)C(=O)O", "activity change, negative = cytotoxicity": "-2.13% (inactive)"}
{"molecule": "C[C@H]1[C@H](OC(=O)CCC(=O)O)O[C@@H]2O[C@@]3(C)CC[C@H]4[C@H](C)CC[C@@H]1[C@@]24OO3", "activity change, negative = cytotoxicity": "-13.9% (inactive)"}
{"molecule": "CCCCCCCCCCCCCCCCOCCCOP(=O)(O)CO[C@H](CO)Cn1ccc(N)nc1=O", "activity change, negative = cytotoxicity": "-5.25% [at 8.35 µM] (inactive)"}
{"molecule": "O=C(O)[C@H]1O[C@@H](Oc2cc3oc(-c4ccc(O)cc4)cc(=O)c3c(O)c2O)[C@H](O)[C@@H](O)[C@@H]1O", "activity change, negative = cytotoxicity": "13.6% (inactive)"}
{"molecule": "O=C(O)[C@H]1O[C@@H](Oc2cc3oc(-c4ccccc4)cc(=O)c3c(O)c2O)[C@H](O)[C@@H](O)[C@@H]1O", "activity change, negative = cytotoxicity": "-29.6% (inactive)"}
{"molecule": "Cc1ccc(-c2ccc3c(c2)C=C(C(=O)Nc2ccc(C[N+](C)(C)C4CCOCC4)cc2)CCC3)cc1", "activity change, negative = cytotoxicity": "-17.7% (inactive)"}
{"molecule": "C[C@@]1(F)[C@H](O)[C@@H](CO)O[C@H]1n1ccc(=O)[nH]c1=O", "activity change, negative = cytotoxicity": "-27.1% (inactive)"}
{"molecule": "O=c1cc(-c2ccc(O)cc2)oc2cc(O)c(O)c(O)c12", "activity change, negative = cytotoxicity": "-13.9% (inactive)"}
{"molecule": "CC(C)C1=C2[C@H]3CC[C@@H]4[C@@]5(C)CC[C@H](OC(=O)CC(C)(C)C(=O)O)C(C)(C)[C@@H]5CC[C@@]4(C)[C@]3(C)CC[C@@]2([C@@H](O)CN(CCN(C)C)Cc2ccc(Cl)cc2)CC1=O", "activity change, negative = cytotoxicity": "18.8% (inactive)"}
{"molecule": "CC(C)Nc1nc2cc(Cl)c(Cl)cc2n1[C@H]1O[C@@H](CO)[C@H](O)[C@@H]1O", "activity change, negative = cytotoxicity": "-13.7% (inactive)"}
{"molecule": "CC(C)c1nc(CN(C)C(=O)N[C@@H](CCN2CCOCC2)C(=O)N[C@H](CC[C@H](Cc2ccccc2)NC(=O)OCc2cncs2)Cc2ccccc2)cs1", "activity change, negative = cytotoxicity": "-16.7% (inactive)"}
{"molecule": "C=C[C@@H]1C[C@]1(NC(=O)[C@@H]1C[C@@H]2CN1C(=O)[C@H](C(C)(C)C)NC(=O)O[C@@H]1C[C@H]1CCCCCc1nc3ccc(OC)cc3nc1O2)C(=O)NS(=O)(=O)C1CC1", "activity change, negative = cytotoxicity": "-1.22% (inactive)"}
{"molecule": "CCCCC(=O)N(Cc1ccc(-c2ccccc2-c2nn[nH]n2)cc1)[C@H](C(=O)O)C(C)C", "activity change, negative = cytotoxicity": "-9.69% (inactive)"}
{"molecule": "CC[C@@]1([C@@H]2O[C@@H]([C@H]3O[C@@](O)(CO)[C@H](C)C[C@@H]3C)C[C@@H]2C)CC[C@H]([C@]2(C)CCC3(C[C@H](O)[C@@H](C)[C@@H]([C@@H](C)[C@@H](OC)[C@H](C)C(=O)O)O3)O2)O1", "note": "(stereo not given in full)", "activity change, negative = cytotoxicity": "-29.3% [at 3.71 µM] (inactive)"}
{"molecule": "COc1ccc(-c2oc3cc(O)cc(O)c3c(=O)c2O)cc1", "activity change, negative = cytotoxicity": "-16.5% (inactive)"}
{"molecule": "CCOC(=O)c1c(C)sc(-c2c(-c3ccc(OC)c(F)c3)[nH]c3c2c(=O)[nH]c(=O)n3C)c1O", "activity change, negative = cytotoxicity": "-11.4% (inactive)"}
{"molecule": "CCC(CC)[C@H](NC(C)=O)[C@@H]1[C@H](O)[C@@H](C(=O)O)C[C@H]1N=C(N)N", "activity change, negative = cytotoxicity": "-6.87% [at 0.334 µM] (inactive)"}
{"molecule": "COc1ccc(/C=C/C(=O)O)cc1O", "activity change, negative = cytotoxicity": "-5.54% (inactive)"}
{"molecule": "Cc1nc2ccccc2c(-c2ccc3c(c2)CCCO3)c1C(OC(C)(C)C)C(=O)O", "note": "(stereo not given)", "activity change, negative = cytotoxicity": "-4.2% (inactive)"}
{"molecule": "CC(C)CN(C[C@@H](O)[C@H](Cc1ccccc1)NC(=O)O[C@H]1CCOC1)S(=O)(=O)c1ccc(N)cc1", "activity change, negative = cytotoxicity": "8.34% (inactive)"}
